Compound activity: PubChem, several laboratories
AddAB inh – less growth of phage-infected E. coli with AddAB; E. coli expressing H. pylori AddAB, absorbance growth; inhibition, % at 11.9 µM; actives 0.29% (n = 330,000); in the data active = inhibition above about 12%;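 also: 0% = vehicle wells of infected cells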
phage Ecoli inh – E. coli growth loss with phage present | inhibition, % at 11.9 µM | actives 0.26% (n = 360,000) | AID 651602 | growth absorbance; in the data active = inhibition above about 11%
Tat transport – E. coli Tat transport inhibition | inhibition, % at 10 µM | AID 488895 | E. coli MC4100 TorA-mCherry Tat export, fluorescence | actives 0.036% (n = 340,000);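 active = mean replicate inhibition at least 50% and at least half of replicates individually reaching 50%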;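 also: exported cargo escapes ClpAP degradation while cytoplasmic cargo is degraded and loses fluorescence; 0% = median of neutral control wells and 100% = median of NaSCN control wells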
E coli growth-1 – E. coli growth inhibition; Escherichia coli growth, OD600, 23 h; stronger effect = lower value; OD600 absorbance (no concentration beside the values); actives 0.21% (n = 330,000); AID 1053175;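 active = OD600 absorbance below the run mean of sample wells minus 3.6 SD, in any replicate, cut at about 0.56 in these data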
E coli growth-2 – counter-screen for AddAB inhibitors: E. coli growth inhibition | inhibition, % at 11.9 µM | actives 0.27% (n = 330,000) | AID 449728 | E. coli V3065 growth, OD600 absorbance, 18 h;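 active = inhibition above the campaign's mean inhibition across all tested compounds plus 3 SD, cut at about 9.9% in these data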;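 also: uninfected addAB+ strain grown without phage in ampicillin broth; 0% = DMSO wells and 100% = ciprofloxacin 0.95 µg/ml wells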
* = called active by the depositor; x = no result given. Compounds with a hit are over-represented: about 0.5% of the library has one in this group of screens.

SMILES	AddAB inh	phage Ecoli inh	Tat transport	E coli growth-1	E coli growth-2
COc1ccc(/C=C2\SC(=O)N(CC(=O)N(C)C3CCS(=O)(=O)C3)C2=O)cc1 (configuration not stated)	0.8	1.4	1.2	0.651	0.8
Cc1c(C)c2cccnc2c2ncccc12	47.2*	x	0.5	0.253*	47.2*
CCOC(=O)c1oc2c(c1C)C(=NO)CCC2	x	x	x	0.689	x
Oc1ccc2ccccc2c1C=NNc1nnc(-c2ncc[nH]2)c2ccccc12	x	x	x	0.674	x
COc1ccc(NS(=O)(=O)c2ccc3oc(SCc4ccc(F)cc4)nc3c2)cc1	3.0	1.6	16.3	0.71	0.0
CCCCNC(=S)Nc1ccc(Cl)cc1	2.9	2.6	-3.3	0.649	1.6
O=[N+]([O-])c1cc(C(F)(F)F)ccc1NCCNC(=S)Nc1ccc(Cl)cc1	8.8	7.3	11.7	0.613	10.2*
CC12CCC(C(=O)N(CSC(=S)NN=Cc3ccccc3O)C1=O)C2(C)C (configuration not stated)	x	x	x	0.705	x
Cn1cnnc1SC(C(=O)Nc1cc(Cl)cc(Cl)c1)c1ccccc1 (configuration not stated)	4.5	3.0	-1.2	0.715	2.8
O=C1CC(c2ccco2)CC(O)=C1C=NCC1NCCc2ccccc21 (configuration not stated)	-1.1	1.8	-4.6	0.725	-0.6
CCCNC(=O)C(Cc1ccccc1)NC(=O)c1cccc([N+](=O)[O-])c1 (configuration not stated)	-1.1	0.3	5.8	0.65	-3.7
COc1ccc(C(=O)NNC(=S)NC(=O)c2ccco2)cc1	1.9	-1.6	3.3	0.444*	-1.1
CCCC(CN1CCCC1CN1C(N)=NCC1Cc1ccccc1)N1CC(C(C)CC)N(CCc2ccc(Cl)c(Cl)c2)C1=N (configuration not stated)	x	x	x	0.338*	x
Cc1ccc(S(=O)(=O)Nc2cc(C)on2)cc1	2.4	1.4	-0.8	0.692	-1.1
COc1ccc(/C=C/C(O)=C(\C#N)c2nnc(N3CCOCC3)n2-c2ccccc2)cc1OC	1.1	0.5	-6.7	0.426*	-1.4
CCn1cc(C(=O)N2CCN(c3cccc(C)c3C)CC2)c(=O)c2ccc(C)nc21	-0.3	-0.6	11.4	0.421*	-1.0
Cc1ccc(S(=O)(=O)NN=Cc2ccc([N+](=O)[O-])o2)cc1C	x	x	x	0.475*	x
Cc1cccc(-c2nnc(NC(=O)c3ccc(Cl)cc3)o2)c1	2.6	-2.3	-0.6	0.517*	-0.5
CCn1cc(S(=O)(=O)c2ccc(C)cc2)c(=O)c2cc(F)c(N3CCN(C)CC3)cc21	-1.7	0.9	4.8	0.692	-1.3
Nc1ccc2oc(-c3cccc(Br)c3)nc2c1	-0.9	x	-2.2	0.69	-1.1
COc1cc(C(C(=O)NC(C)(C)C)N(C(=O)CNC(=O)c2cccs2)c2cccnc2)cc(OC)c1OC (configuration not stated)	2.9	-1.1	3.3	0.672	0.9
O=C(O)c1ccccc1SSc1ccccc1C(=O)O	9.9	1.5	6.6	0.676	13.5*
CNS(=O)(=O)c1cccc(C(=O)OCC(=O)Nc2cc(F)ccc2F)c1	3.3	0.4	-11.9	0.7	10.6*
CCN(CC)S(=O)(=O)c1ccc(-c2nnc(SCC(=O)Nc3nnc(C)s3)n2CC)cc1	-4.7	2.2	10.4	0.696	-2.8
CCC[C@@H](CN1CCC[C@H]1CN1C(N)=NC[C@H]1CC(C)C)N1C[C@@H](Cc2ccccc2)N(CCCC2CCCC2)C1=N	4.2	1.0	11.6	0.268*	2.7
SMILES	AddAB inh	phage Ecoli inh	Tat transport	E coli growth-1	E coli growth-2
Cc1ccc2ccc3cccnc3c2n1	-1.5	-1.3	8.6	x	-3.4
CC(C)CC(=O)Nc1ccc2c(c1)oc1ccccc12	1.3	1.9	0.8	0.723	0.6
Cc1c(NC(=O)COc2cccc(F)c2)c(=O)n(-c2ccccc2)n1C	-0.1	2.5	-2.7	0.701	-0.5
CCOC(=O)C1=CCN(S(C)(=O)=O)C1c1ccc(Cl)cc1 (configuration not stated)	x	2.0	x	x	x
CCOC(=O)c1sc(NC(=O)Nc2ccccc2)cc1C	9.2	10.6	-10.6	0.532*	6.2
C=C(C)C(=O)Nc1cccc(C2=NOC3(C2)CC(C(N)=O)N(C(=O)C(C)=CC)C3)c1 (configuration not stated)	x	x	x	0.668	x
CCCS(=O)(=O)N1CCCC(C(=O)NCCCN2CCCC2=O)C1 (configuration not stated)	15.1*	-0.1	4.0	0.681	10.8*
COc1ccc(OC)c(NC(=O)Nc2cccc3ccccc23)c1	9.8	2.3	-3.7	0.705	16.1*
CCn1cc(C(=O)N[C@H](C(=O)NCCCOC)C(C)C)c(=O)c2cc3c(cc21)OCO3	2.2	0.2	-3.9	0.661	-3.1
Cc1ccn2c(Nc3ccc4c(c3)OCO4)c(-c3ccccn3)nc2c1	6.5	2.2	-11.9	0.427*	3.0
